Source: PubChem BioAssay AID1159580 (chemical genetic matrix, 2015)
Hit rate of the full screen: of about 5,500 compounds, about 2,000 (36%) were called active. Another 18% or so got no clear call; they are omitted. Cut-off read from the data, not from the text of the source: active = normalized growth mostly below about 0.91 (no sharp cut-off); inconclusive = no clear call, values can overlap the other calls; inactive = mostly above about 0.92. This is one part of the list.

Assay: chemical genetic growth profiling, strain panel (AID 1159580);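 note: tested at 20 µM; growth read once vehicle control cultures reached saturation at 30 °C; 1 = growth at the plate median or of vehicle wells; lower values mean less growth of the strain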
Conditions: growth OD

Measured: normalized growth

CO[C@@H]1[C@@H](OC(N)=O)[C@@H](O)[C@H](Oc2ccc3c(O)c(NC(=O)c4ccc(O)c(CC=C(C)C)c4)c(=O)oc3c2C)OC1(C)C
active: S. cerevisiae deletion strains, locus YKL068W, stronger effect = lower value 0.925 | S. cerevisiae deletion strains, locus YLR113W, strain HOG1, stronger effect = lower value 0.793
inactive: S. cerevisiae deletion strains, locus YJR043C, strain POL32, stronger effect = lower value 1 | S. cerevisiae deletion strains, locus YJR066W, strain TOR1, stronger effect = lower value 0.896 | S. cerevisiae deletion strains, locus YJR075W, strain HOC1, stronger effect = lower value 1.02 | S. cerevisiae deletion strains, locus YKL009W, strain mrt4, stronger effect = lower value 0.96 | S. cerevisiae deletion strains, locus YKL085W, strain MDH1 (second series), stronger effect = lower value 0.949 | S. cerevisiae deletion strains, locus YKL085W, strain MDH1, stronger effect = lower value 0.949 | S. cerevisiae deletion strains, locus YKL160W, strain elf1, stronger effect = lower value 1.03 | S. cerevisiae deletion strains, locus YKL190W, strain CNB1, stronger effect = lower value 0.993 | S. cerevisiae deletion strains, locus YKR001C, strain vps1, stronger effect = lower value 0.99 | S. cerevisiae deletion strains, locus YKR026C, strain gcn3, stronger effect = lower value 1.04 | S. cerevisiae deletion strains, locus YKR091W, strain srl3, stronger effect = lower value 1.03 | S. cerevisiae deletion strains, locus YLL001W, strain dnm1, stronger effect = lower value 1.04 | S. cerevisiae deletion strains, locus YLL026W, stronger effect = lower value 1.04 | S. cerevisiae deletion strains, locus YLL041C, strain sdh2, stronger effect = lower value 1.02 | S. cerevisiae deletion strains, locus YLR027C, strain aat2, stronger effect = lower value 1.03 | S. cerevisiae deletion strains, locus YLR039C, strain RIC1, stronger effect = lower value 0.962 | S. cerevisiae deletion strains, locus YLR058C, strain SHM2, stronger effect = lower value 1.01 | S. cerevisiae deletion strains, locus YLR102C, strain apc9, stronger effect = lower value 0.993 | S. cerevisiae deletion strains, locus YLR221C, strain rsa3, stronger effect = lower value 1.02 | S. cerevisiae deletion strains, locus YLR258W, strain gsy2, stronger effect = lower value 1.03 | S. cerevisiae deletion strains, locus YLR262C, strain YPT6 (second series), stronger effect = lower value 1.02 | S. cerevisiae deletion strains, locus YLR262C, strain YPT6, stronger effect = lower value 0.968 | S. cerevisiae deletion strains, locus YLR268W, strain sec22, stronger effect = lower value 0.955 | S. cerevisiae deletion strains, locus YLR320W, strain mms22, stronger effect = lower value 1.04 | S. cerevisiae deletion strains, locus YLR330W, strain CHS5, stronger effect = lower value 1.03 | S. cerevisiae deletion strains, locus YLR342W, strain FKS1 (second series), stronger effect = lower value 1.04 | S. cerevisiae deletion strains, locus YLR342W, strain FKS1, stronger effect = lower value 1.03 | S. cerevisiae deletion strains, locus YLR357W, strain rsc2, stronger effect = lower value 1.05 | S. cerevisiae deletion strains, locus YLR370C, strain arc18, stronger effect = lower value 1.03 | S. cerevisiae deletion strains, locus YLR371W, strain rom2, stronger effect = lower value 0.979 | S. cerevisiae deletion strains, locus YLR384C, strain iki3, stronger effect = lower value 1.04 | S. cerevisiae deletion strains, locus YLR418C, strain cdc73, stronger effect = lower value 1 | S. cerevisiae deletion strains, locus YML016C, strain PPZ1, stronger effect = lower value 1.02 | S. cerevisiae deletion strains, locus YML032C, strain rad52, stronger effect = lower value 0.99 | S. cerevisiae deletion strains, locus YML120C, strain ndi1, stronger effect = lower value 1.02 | S. cerevisiae deletion strains, locus YML124C, strain tub3, stronger effect = lower value 1 | S. cerevisiae deletion strains, locus YMR058W, strain fet3, stronger effect = lower value 1.03 | S. cerevisiae deletion strains, locus YMR078C, strain ctf18, stronger effect = lower value 0.997 | S. cerevisiae deletion strains, locus YMR125W, strain sto1, stronger effect = lower value 1.02 | S. cerevisiae deletion strains, locus YMR129W, stronger effect = lower value 1.03 | S. cerevisiae deletion strains, locus YMR205C, strain PFK2, stronger effect = lower value 1.05 | S. cerevisiae deletion strains, locus YMR223W, strain ubp8, stronger effect = lower value 1.03 | S. cerevisiae deletion strains, locus YMR231W, strain pep5, stronger effect = lower value 1.03 | S. cerevisiae deletion strains, locus YMR307W, strain GAS1, stronger effect = lower value 1.02 | S. cerevisiae deletion strains, locus YNL067W, strain RPL9B, stronger effect = lower value 0.989 | S. cerevisiae deletion strains, locus YNL071W, strain lat1, stronger effect = lower value 1.04 | S. cerevisiae deletion strains, locus YNL128W, strain TEP1, stronger effect = lower value 0.945 | S. cerevisiae deletion strains, locus YNL183C, strain NPR1, stronger effect = lower value 0.847 | S. cerevisiae deletion strains, locus YNL209W, strain ssb2, stronger effect = lower value 1.04 | S. cerevisiae deletion strains, locus YNL233W, strain BNI4, stronger effect = lower value 1.02 | S. cerevisiae deletion strains, locus YNL248C, strain rpa49, stronger effect = lower value 1.02 | S. cerevisiae deletion strains, locus YNL250W, strain rad50, stronger effect = lower value 0.956 | S. cerevisiae deletion strains, locus YNL271C, strain bni1, stronger effect = lower value 0.986 | S. cerevisiae deletion strains, locus YNL298W, strain CLA4, stronger effect = lower value 0.997 | S. cerevisiae deletion strains, locus YNL307C, strain MCK1, stronger effect = lower value 0.991 | S. cerevisiae deletion strains, locus YNL322C, strain KRE1 (second series), stronger effect = lower value 1.01 | S. cerevisiae deletion strains, locus YNR049C, strain mso1, stronger effect = lower value 1.04 | S. cerevisiae deletion strains, locus YNR052C, strain pop2, stronger effect = lower value 0.978 | S. cerevisiae deletion strains, locus YOL006C, strain TOP1, stronger effect = lower value 0.965 | S. cerevisiae deletion strains, locus YOL012C, strain htz1 1 | S. cerevisiae deletion strains, locus YOL147C, strain pex11, stronger effect = lower value 1.01 | S. cerevisiae deletion strains, locus YOR001W, strain rrp6, stronger effect = lower value 0.979 | S. cerevisiae deletion strains, locus YOR061W, strain CKA2, stronger effect = lower value 1.01 | S. cerevisiae deletion strains, locus YOR069W, strain VPS5, stronger effect = lower value 1.01 | S. cerevisiae deletion strains, locus YOR070C, strain gyp1, stronger effect = lower value 1.03 | S. cerevisiae deletion strains, locus YOR080W, strain dia2, stronger effect = lower value 1.04 | S. cerevisiae deletion strains, locus YOR083W, strain WHI5, stronger effect = lower value 1.03 | S. cerevisiae deletion strains, locus YOR106W, strain vam3, stronger effect = lower value 1.02 | S. cerevisiae deletion strains, locus YOR136W, strain idh2, stronger effect = lower value 1 | S. cerevisiae deletion strains, locus YOR144C, strain elg1, stronger effect = lower value 1 | S. cerevisiae deletion strains, locus YOR184W, strain ser1, stronger effect = lower value 0.987 | S. cerevisiae deletion strains, locus YOR231W, strain MKK1, stronger effect = lower value 0.882 | S. cerevisiae deletion strains, locus YOR265W, strain rbl2, stronger effect = lower value 1.02 | S. cerevisiae deletion strains, locus YOR270C, strain vph1, stronger effect = lower value 0.927 | S. cerevisiae deletion strains, locus YOR290C, strain snf2, stronger effect = lower value 1.05 | S. cerevisiae deletion strains, locus YOR316C, strain cot1, stronger effect = lower value 0.987 | S. cerevisiae deletion strains, locus YPL051W, strain arl3, stronger effect = lower value 1.05 | S. cerevisiae deletion strains, locus YPL055C, strain LGE1, stronger effect = lower value 0.991 | S. cerevisiae deletion strains, locus YPL078C, strain atp4, stronger effect = lower value 1.02 | S. cerevisiae deletion strains, locus YPL106C, strain sse1, stronger effect = lower value 1.05 | S. cerevisiae deletion strains, locus YPL240C, strain hsp82, stronger effect = lower value 1.02 | S. cerevisiae deletion strains, locus YPL256C, strain CLN2, stronger effect = lower value 0.861 | S. cerevisiae deletion strains, locus YPR119W, strain clb2, stronger effect = lower value 1.01 | S. cerevisiae deletion strains, locus YPR141C, strain kar3, stronger effect = lower value 0.962 | S. cerevisiae deletion strains, locus YPR163C, strain tif3, stronger effect = lower value 0.996 | S. cerevisiae deletion strains, locus YPR167C, strain met16, stronger effect = lower value 0.999 | S. cerevisiae deletion strains, strain wtn01, stronger effect = lower value 0.984 | S. cerevisiae strains, strain wild type, stronger effect = lower value 1.02
